What all share (assay): DAPPL (digital affinity profiling via proximity ligation, sequencing); 10 mM Tris-HCl pH 7.5, 50 mM NaCl, 1 mM DTT, 4% glycerol, room temperature, 30 min; GST-TFs on glutathione beads, 16-mer random dsDNA library, 0.1% formaldehyde crosslink after washing; high values mean tight binding
Details in all cases: protein: recombinant; tags: N-terminal GST; dsDNA, one strand shown

In one assay the target is T1, FLI1 (Homo sapiens, UniProt Q01543 1-452).
T1 sequence: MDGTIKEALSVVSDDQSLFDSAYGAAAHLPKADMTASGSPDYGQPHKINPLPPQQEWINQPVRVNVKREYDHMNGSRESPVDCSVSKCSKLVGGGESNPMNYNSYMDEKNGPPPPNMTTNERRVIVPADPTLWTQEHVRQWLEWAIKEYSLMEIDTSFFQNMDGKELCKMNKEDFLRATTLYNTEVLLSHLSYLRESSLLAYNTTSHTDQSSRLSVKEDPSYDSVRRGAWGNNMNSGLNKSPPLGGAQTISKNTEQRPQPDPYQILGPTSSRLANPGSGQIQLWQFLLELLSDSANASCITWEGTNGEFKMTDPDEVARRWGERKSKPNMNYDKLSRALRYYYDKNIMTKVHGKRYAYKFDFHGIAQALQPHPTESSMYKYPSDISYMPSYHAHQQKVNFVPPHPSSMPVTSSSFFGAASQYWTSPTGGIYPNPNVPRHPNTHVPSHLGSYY
In short, it runs like this:
(§1)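 After expression in yeast as GST fusions, human transcription factors were bound to glutathione beads, DNA-barcoded and mixed with a tag-only sample. The pools were incubated with 200 nmole of a 16-mer random double-stranded DNA library in Tris/NaCl/DTT/glycerol buffer (30 min, room temperature), washed and crosslinked with 0.1% formaldehyde. Proximity ligation with BsaI/T4 ligase ran for 1 h at 37 °C, before PCR amplification and sequencing on an Illumina NextSeq500. Binding signal is a hexamer's read frequency for a factor divided by its frequency for the tag-only sample.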

The next assay addresses T2, GABPA (Homo sapiens, UniProt Q06546 1-454).
T2 sequence: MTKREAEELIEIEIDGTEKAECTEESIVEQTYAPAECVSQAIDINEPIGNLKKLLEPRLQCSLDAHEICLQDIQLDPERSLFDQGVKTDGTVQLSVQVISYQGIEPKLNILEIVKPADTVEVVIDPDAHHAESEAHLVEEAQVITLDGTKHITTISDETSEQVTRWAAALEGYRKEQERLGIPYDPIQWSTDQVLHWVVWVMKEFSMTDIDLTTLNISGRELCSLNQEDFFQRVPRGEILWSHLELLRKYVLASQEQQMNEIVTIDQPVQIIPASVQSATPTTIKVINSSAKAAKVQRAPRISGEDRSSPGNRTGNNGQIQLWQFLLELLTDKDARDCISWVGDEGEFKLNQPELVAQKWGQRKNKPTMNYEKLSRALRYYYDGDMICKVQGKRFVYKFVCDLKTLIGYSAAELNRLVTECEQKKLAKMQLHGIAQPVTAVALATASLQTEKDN
In short, it runs like this: as §1

Another assay addresses T3, ERG (Homo sapiens, UniProt P11308 1-479).
T3 sequence: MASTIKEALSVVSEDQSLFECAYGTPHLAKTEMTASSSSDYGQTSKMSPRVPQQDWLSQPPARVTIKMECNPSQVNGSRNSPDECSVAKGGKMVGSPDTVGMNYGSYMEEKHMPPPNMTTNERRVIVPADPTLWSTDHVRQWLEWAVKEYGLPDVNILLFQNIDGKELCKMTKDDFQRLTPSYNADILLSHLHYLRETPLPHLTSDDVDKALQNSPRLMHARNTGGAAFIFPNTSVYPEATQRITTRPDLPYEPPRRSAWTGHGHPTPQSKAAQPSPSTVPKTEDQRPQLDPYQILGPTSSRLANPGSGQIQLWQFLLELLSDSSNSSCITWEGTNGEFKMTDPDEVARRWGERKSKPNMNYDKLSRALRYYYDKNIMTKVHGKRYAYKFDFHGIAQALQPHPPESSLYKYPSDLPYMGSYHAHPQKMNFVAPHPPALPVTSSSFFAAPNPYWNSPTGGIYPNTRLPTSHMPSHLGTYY
In short, it runs like this:
as §1

Another assay addresses ELF1 (Homo sapiens, UniProt P32519 1-619). In short, it runs like this:
as §1

Another assay concerns the target T4, EHF (Homo sapiens, UniProt Q9NZC4 1-300).
T4 sequence: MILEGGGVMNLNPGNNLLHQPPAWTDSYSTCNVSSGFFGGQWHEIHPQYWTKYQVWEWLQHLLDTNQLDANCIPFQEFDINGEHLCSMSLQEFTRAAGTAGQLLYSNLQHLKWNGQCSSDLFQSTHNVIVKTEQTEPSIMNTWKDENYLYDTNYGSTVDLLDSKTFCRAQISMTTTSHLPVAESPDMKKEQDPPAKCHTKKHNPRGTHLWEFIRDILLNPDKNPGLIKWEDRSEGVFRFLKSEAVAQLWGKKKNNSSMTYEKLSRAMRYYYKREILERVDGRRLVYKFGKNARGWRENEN
In short, it runs like this: as §1

The next assay has as its target SPIB (Homo sapiens, UniProt Q01892 1-262). Summed up: as §1
In another assay the target is T5, ELK3 (Homo sapiens, UniProt P41970 1-407).
T5 sequence: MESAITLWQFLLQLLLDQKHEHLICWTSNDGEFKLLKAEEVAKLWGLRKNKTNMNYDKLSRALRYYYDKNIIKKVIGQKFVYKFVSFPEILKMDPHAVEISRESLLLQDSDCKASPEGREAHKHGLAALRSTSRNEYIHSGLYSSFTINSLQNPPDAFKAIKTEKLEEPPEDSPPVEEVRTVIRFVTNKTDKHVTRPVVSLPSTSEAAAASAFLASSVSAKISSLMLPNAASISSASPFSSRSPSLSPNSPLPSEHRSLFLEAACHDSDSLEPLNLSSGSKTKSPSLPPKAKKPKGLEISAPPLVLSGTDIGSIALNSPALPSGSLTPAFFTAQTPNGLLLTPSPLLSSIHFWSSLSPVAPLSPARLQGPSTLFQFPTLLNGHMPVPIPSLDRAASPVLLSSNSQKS
Summed up: as §1

Another assay concerns the target ETV5 (Homo sapiens, UniProt P41161 1-510). Summed up:
as §1

The next assay has as its target T6, SPIC (Homo sapiens, UniProt Q8N5J4 1-248).
T6 sequence: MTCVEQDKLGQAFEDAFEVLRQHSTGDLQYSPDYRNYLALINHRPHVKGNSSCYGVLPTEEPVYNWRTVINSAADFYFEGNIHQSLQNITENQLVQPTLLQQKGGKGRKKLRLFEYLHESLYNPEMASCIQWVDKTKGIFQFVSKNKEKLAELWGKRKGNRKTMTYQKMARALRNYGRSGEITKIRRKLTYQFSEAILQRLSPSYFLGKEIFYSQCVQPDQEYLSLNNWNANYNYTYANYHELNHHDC
In short, it runs like this:
as §1

The target of the next assay is ELF4 (Homo sapiens, UniProt Q99607 1-663). Summed up:
as §1

Another assay addresses ETV1 (Homo sapiens, UniProt P50549 1-477). In short, it runs like this: as §1
The next assay addresses T7, ERF (Homo sapiens, UniProt P50548 1-548).
T7 sequence: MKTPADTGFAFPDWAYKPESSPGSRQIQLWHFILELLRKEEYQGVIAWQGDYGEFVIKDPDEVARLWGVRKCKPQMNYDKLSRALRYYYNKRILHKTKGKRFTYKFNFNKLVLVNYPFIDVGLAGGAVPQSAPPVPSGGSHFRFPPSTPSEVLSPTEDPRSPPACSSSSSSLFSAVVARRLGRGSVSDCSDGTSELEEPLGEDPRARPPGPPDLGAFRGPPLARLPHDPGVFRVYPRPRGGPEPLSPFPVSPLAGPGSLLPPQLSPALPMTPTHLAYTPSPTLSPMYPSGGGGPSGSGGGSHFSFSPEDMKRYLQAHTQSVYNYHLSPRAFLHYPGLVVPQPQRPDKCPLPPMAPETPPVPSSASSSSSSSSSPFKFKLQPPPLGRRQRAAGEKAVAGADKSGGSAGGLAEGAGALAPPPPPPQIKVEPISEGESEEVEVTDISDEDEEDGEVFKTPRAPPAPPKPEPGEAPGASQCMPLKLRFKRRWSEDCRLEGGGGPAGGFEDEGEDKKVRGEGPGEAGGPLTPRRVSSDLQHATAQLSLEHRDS
In short, it runs like this:
as §1

Another assay deals with T8, ETV3L (Homo sapiens, UniProt Q6ZN32 1-361).
T8 sequence: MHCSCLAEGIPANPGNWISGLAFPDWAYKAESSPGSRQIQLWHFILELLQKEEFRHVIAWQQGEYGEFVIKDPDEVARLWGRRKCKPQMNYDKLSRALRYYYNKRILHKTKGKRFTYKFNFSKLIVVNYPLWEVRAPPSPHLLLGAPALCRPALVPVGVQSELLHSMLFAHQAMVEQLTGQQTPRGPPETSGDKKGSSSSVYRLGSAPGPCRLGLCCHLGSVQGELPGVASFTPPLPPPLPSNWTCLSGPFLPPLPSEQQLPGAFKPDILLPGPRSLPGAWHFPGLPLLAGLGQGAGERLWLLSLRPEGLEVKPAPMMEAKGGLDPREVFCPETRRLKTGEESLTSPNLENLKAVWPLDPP
In short, it runs like this:
as §1

A further assay deals with T9, ETS2 (Homo sapiens, UniProt P15036 1-469).
T9 sequence: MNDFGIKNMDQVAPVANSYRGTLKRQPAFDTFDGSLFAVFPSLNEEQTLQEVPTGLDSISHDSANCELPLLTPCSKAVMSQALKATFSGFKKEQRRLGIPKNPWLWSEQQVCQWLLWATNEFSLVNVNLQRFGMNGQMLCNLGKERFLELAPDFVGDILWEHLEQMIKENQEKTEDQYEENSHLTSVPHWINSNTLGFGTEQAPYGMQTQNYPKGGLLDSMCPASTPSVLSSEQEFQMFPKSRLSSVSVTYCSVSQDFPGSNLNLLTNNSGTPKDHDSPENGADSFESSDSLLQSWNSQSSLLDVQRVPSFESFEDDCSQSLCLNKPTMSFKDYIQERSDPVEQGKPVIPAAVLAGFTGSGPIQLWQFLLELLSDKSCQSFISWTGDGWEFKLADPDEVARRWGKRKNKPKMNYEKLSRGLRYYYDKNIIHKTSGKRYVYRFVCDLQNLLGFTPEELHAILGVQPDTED
In short, it runs like this: as §1

The target in a further assay is T10, ETV3 (Homo sapiens, UniProt P41162-2 1-143).
T10 sequence: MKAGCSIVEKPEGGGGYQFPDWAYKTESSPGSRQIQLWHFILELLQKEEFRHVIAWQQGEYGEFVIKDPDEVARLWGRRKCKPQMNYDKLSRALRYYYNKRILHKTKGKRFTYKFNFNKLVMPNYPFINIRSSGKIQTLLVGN
In short, it runs like this:
as §1

Chain of ELF4 (Q99607 whole entry): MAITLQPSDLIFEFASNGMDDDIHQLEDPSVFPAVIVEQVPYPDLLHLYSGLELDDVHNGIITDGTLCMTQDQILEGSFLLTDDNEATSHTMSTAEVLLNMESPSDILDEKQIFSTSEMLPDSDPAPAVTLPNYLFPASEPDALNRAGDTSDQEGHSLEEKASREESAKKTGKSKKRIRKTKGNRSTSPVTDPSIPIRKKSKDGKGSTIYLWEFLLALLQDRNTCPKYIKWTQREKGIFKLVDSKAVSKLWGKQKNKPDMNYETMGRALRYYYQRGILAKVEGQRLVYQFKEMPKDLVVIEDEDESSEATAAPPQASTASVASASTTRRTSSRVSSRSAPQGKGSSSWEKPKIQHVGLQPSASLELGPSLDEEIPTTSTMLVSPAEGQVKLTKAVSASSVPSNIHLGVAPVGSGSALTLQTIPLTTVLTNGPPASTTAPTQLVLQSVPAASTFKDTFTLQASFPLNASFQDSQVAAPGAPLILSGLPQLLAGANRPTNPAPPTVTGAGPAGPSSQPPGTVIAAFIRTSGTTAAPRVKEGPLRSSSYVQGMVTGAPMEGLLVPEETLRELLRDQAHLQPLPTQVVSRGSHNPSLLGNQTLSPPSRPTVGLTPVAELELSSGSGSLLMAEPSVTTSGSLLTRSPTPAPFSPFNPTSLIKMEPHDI
Chain of ELF1 (P32519 whole entry): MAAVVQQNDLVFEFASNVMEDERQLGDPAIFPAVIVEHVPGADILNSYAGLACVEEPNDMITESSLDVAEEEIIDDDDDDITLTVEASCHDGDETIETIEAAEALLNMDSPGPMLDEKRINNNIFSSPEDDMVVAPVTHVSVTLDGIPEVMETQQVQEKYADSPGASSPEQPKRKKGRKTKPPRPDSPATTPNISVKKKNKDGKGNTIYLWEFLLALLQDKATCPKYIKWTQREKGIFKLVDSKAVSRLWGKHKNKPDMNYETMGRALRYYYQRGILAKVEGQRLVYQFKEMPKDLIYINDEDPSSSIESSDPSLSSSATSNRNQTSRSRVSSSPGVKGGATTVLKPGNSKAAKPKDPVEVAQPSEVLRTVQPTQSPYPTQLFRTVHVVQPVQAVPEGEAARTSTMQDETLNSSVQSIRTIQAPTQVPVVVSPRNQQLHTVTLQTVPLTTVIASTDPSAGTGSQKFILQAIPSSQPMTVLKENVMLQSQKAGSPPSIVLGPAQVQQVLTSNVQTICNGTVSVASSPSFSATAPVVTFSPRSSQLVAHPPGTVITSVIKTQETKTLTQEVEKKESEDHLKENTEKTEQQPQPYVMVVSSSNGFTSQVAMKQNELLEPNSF
Chain of SPIB (Q01892 whole entry): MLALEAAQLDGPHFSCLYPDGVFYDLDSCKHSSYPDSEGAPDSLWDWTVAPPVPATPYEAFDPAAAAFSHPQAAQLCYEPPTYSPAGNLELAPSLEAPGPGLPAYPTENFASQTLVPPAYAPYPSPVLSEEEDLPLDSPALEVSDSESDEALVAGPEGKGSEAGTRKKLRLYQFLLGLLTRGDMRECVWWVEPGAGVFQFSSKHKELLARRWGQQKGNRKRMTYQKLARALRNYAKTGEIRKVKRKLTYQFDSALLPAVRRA
Chain of ETV5 (P41161 whole entry): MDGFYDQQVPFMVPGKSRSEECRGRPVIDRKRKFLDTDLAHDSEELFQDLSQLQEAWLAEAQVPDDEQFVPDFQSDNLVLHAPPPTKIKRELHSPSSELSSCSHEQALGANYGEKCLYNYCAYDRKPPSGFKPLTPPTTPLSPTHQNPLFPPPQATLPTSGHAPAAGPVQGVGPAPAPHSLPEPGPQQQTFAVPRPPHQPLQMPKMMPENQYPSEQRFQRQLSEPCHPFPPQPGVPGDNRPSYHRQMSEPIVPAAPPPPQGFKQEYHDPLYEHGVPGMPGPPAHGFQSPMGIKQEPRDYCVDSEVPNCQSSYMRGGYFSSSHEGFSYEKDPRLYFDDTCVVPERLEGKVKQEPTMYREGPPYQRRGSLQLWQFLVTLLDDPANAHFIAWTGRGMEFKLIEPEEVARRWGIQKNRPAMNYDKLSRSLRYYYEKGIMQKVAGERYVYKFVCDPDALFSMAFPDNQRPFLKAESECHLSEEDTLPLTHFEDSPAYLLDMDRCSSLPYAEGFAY
Chain of ETV1 (P50549 whole entry): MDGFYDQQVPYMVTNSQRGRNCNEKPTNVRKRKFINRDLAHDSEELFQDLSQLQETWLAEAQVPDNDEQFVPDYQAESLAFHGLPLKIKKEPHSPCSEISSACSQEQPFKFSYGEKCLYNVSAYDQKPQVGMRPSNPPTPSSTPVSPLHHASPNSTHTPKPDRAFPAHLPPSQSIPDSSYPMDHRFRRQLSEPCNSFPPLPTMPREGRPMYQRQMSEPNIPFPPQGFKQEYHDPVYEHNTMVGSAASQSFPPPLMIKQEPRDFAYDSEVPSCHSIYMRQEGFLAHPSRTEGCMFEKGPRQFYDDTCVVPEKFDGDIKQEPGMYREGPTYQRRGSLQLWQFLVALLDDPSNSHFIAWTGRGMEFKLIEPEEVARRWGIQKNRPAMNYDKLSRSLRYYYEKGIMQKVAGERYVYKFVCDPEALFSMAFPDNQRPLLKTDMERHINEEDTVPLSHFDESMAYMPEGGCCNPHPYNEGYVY

On to TCGCTG, for which the binding signal with FLI1 was 1.02 fold enrichment (6-mer frequency, TF over GST control); with GABPA it was 1.01 fold enrichment (6-mer frequency, TF over GST control); in the assay with ERG, 1.02 fold enrichment (6-mer frequency, TF over GST control); with ELF1, 1.05 fold enrichment (6-mer frequency, TF over GST control); with EHF, 1.1 fold enrichment (6-mer frequency, TF over GST control); with SPIB, 1.22 fold enrichment (6-mer frequency, TF over GST control). The binding signal was 1.23 fold enrichment (6-mer frequency, TF over GST control) in the assay with ELK3; 1.11 fold enrichment (6-mer frequency, TF over GST control) in the assay with ETV5; 1.19 fold enrichment (6-mer frequency, TF over GST control) with SPIC; 1.05 fold enrichment (6-mer frequency, TF over GST control) in the assay with ELF4; 1.15 fold enrichment (6-mer frequency, TF over GST control) with ETV1; 1.16 fold enrichment (6-mer frequency, TF over GST control) in the assay with ERF. The binding signal with ETV3L was 1.05 fold enrichment (6-mer frequency, TF over GST control); in the assay with ETS2, 1.12 fold enrichment (6-mer frequency, TF over GST control); in the assay with ETV3, 1.13 fold enrichment (6-mer frequency, TF over GST control).

The values above are taken from PMC7862700, “An all-to-all approach to the identification of sequence-specific readers for epigenetic DNA modifications on cytosine”.
